Test results as given in the supplement of paper PMC6555819.

Tests used:
Assay in all cases: PBM binding z-score (relative to random genomic background probes); higher = stronger binding; sequences stand for … in GC…GCGATTGACAGCGTAGAATGAAGG
[1] = system: PPARg:RXRa DBDmut IVT, anti-RXR (DBD mutation: RXRa K156A/R161A, NR concentration 270 nM, RXRa partner concentration 90 nM)
Procedure, shortened: (§1)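 The probes on custom Agilent 4×180K protein-binding microarrays were double-stranded, with 34-nt variable regions bearing direct-repeat seeds, single-nucleotide variants, half-site ablations and random human genomic background sequences. Incubation lasted 1 h with ligand-free nuclear receptor dimers in PBS pH 7.4, 2% milk, 0.02% Triton X-100, 1 mM DTT, 0.2 mg/mL BSA and 0.4 mg/ml salmon testes DNA. Antibodies against each partner (one per run) detected bound dimers, and fluorescence scans were regression-normalized. Binding z-scores take the random background probes as reference.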

[2] = system: PPARg:RXRa IVT, anti-PPARg (NR concentration 270 nM, RXRa partner concentration 90 nM)
Procedure, shortened: as §1

[3] = system: PPARg DBDmut:RXRa IVT, anti-PPARg (DBD mutation: PPARg1 K132A/R137A, NR concentration 270 nM, RXRa partner concentration 90 nM)
Procedure, shortened: as §1

[4] = system: PPARg DBDmut IVT, anti-PPARg (DBD mutation: PPARg1 K132A/R137A, NR concentration 270 nM)
Procedure, shortened: as §1

[5] = system: PPARg homodimer (NR concentration 180 nM)
Procedure, shortened: as §1

[6] = system: PXR:RXRa (NR concentration 270 nM, RXRa partner concentration 90 nM)
Procedure, shortened: as §1

[7] = system: PXR homodimer (NR concentration 270 nM)
Procedure, shortened: as §1

[8] = system: RARa:RXR (NR concentration 270 nM, RXRa partner concentration 90 nM)
Procedure, shortened: as §1

[9] = system: RARa homodimer (NR concentration 270 nM)
Procedure, shortened: as §1

[10] = system: RARb:RXRa (NR concentration 270 nM, RXRa partner concentration 90 nM)
Procedure, shortened: as §1

[11] = system: RARb homodimer (NR concentration 270 nM)
Procedure, shortened: as §1

[12] = system: RARg:RXRa (NR concentration 270 nM, RXRa partner concentration 90 nM)
Procedure, shortened: as §1

[13] = system: RARg homodimer (NR concentration 270 nM)
Procedure, shortened: as §1

[14] = system: RXRa DBDmut IVT, anti-RXR (DBD mutation: RXRa K156A/R161A, NR concentration 90 nM)
Procedure, shortened: as §1

[15] = system: RXRa homodimer (NR concentration 180 nM)
Procedure, shortened: as §1

[16] = system: THRa homodimer (NR concentration 90 nM)
Procedure, shortened: as §1

[17] = system: VDR homodimer (NR concentration 270 nM)
Procedure, shortened: as §1

[18] = system: VDR:RXRa (NR concentration 270 nM, RXRa partner concentration 90 nM)
Procedure, shortened: as §1

Row | Sequence | PBM binding z-score [1] | PBM binding z-score [2] | PBM binding z-score [3] | PBM binding z-score [4] | PBM binding z-score [5] | PBM binding z-score [6] | PBM binding z-score [7] | PBM binding z-score [8] | PBM binding z-score [9] | PBM binding z-score [10] | PBM binding z-score [11] | PBM binding z-score [12] | PBM binding z-score [13] | PBM binding z-score [14] | PBM binding z-score [15] | PBM binding z-score [16] | PBM binding z-score [17] | PBM binding z-score [18]
1 | CAAACTAGGTCACGTAAGGTCAAAGTCGAATGAC | 8.55 | 9.19 | 2.78 | 1.76 | 2.46 | 6.83 | 2.57 | 6.43 | 1.84 | 5.38 | 5.56 | 7.3 | 7.46 | 2.68 | 6.84 | 5.19 | 4.03 | –
2 | GCATATAGGTTATACAAGGTGAAAGTCCGATTGT | 4.93 | 4.04 | 0.859 | 0.875 | 1.26 | 2.26 | 0.302 | 2.49 | 0.937 | 1.6 | 1.57 | 1.7 | 1.41 | 0.657 | 1.79 | 1.27 | 0.435 | 1.57
3 | CGTCCAAGGTCAAAGGTCAGTGGAGAGATGACGG | 3.88 | 5.79 | 1.38 | 0.543 | 4.78 | 7.21 | 1.94 | 8.88 | 2.17 | 6.16 | 5.56 | 8.71 | 8.02 | 4.1 | 10.1 | 2.93 | 4.05 | 6.82
4 | CCTAGCAGGCCAATCTGGATCACTCAAGGCTTGA | 1.73 | 0.817 | -1.11 | -1.19 | -0.873 | -0.635 | -0.965 | -0.47 | -0.695 | 0.0834 | -0.439 | -0.153 | -0.148 | 0.159 | -0.35 | -0.7 | -0.867 | –
5 | TAGCCTAGCTCAGATCGGGCCAGTATACGCTATA | -0.922 | -0.645 | -0.837 | -1.92 | -1.79 | -1.09 | -1.09 | -1.21 | -1.25 | -1.89 | -1.12 | -0.862 | -0.645 | -1.11 | -0.698 | -0.99 | -0.652 | -0.94
6 | CTCGAAAGGTCGATTGAGGTGAGTATACGGATAA | 0.741 | 1.76 | -0.148 | 0.11 | 0.805 | 4.35 | 0.0799 | 3.05 | 0.109 | 3.67 | 2.68 | 3.71 | 3.34 | 1.66 | 3.46 | 0.93 | 0.553 | –
7 | ATATGTAGGTTAGCTGGGGTCATTCATACTAGGC | 6.88 | 6.57 | 2.9 | 2.72 | 3.41 | 6.71 | 4.4 | 6.18 | 2.13 | 3.28 | 3.88 | 4.01 | 3.08 | 2.52 | 5.44 | 3.63 | 4.81 | –
8 | CGCGAAAGGTCGGTTGAGGTGAGTATACGGATAA | 0.0113 | 0.699 | 0.0036 | -0.174 | 0.986 | 3.35 | -0.075 | 3.62 | 0.138 | 3.08 | 2.23 | 2.88 | 2.61 | 0.708 | 2.44 | 1.65 | 0.652 | –
9 | CGTCCAAGGTCAGCGAGGTCAGTGAATGCCGAGT | 3.43 | 3.81 | -0.776 | -0.834 | 4.66 | 6.03 | 11.6 | 5.42 | 1.25 | 5.45 | 5.62 | 6.74 | 7.69 | 3.3 | 6.29 | 4.19 | 6.64 | –
10 | TTACCGAGGTGAGCTGAGGTCGTTGATCCAACTC | 1.35 | 2.15 | 0.433 | -0.145 | -0.159 | 5.27 | 0.0419 | 2.36 | -0.912 | 1.76 | 1.58 | 1.48 | 1.04 | 0.0413 | 1.7 | 1.88 | 1.73 | –
11 | GGAACGAGGGCATTCGAGGTGATAGCATGGCGAT | 3.12 | 2.76 | 0.0817 | -0.391 | 0.378 | 2.36 | 0.0978 | 1.4 | -0.289 | 1.97 | 1.3 | 1.4 | 1.47 | 2.66 | 1.07 | 0.517 | 1.77 | –
12 | GCGACTGGGGCAAAGCAGGTCACCATAAGGTTGG | 3.8 | 4.81 | 0.568 | -0.842 | 1.51 | 3.05 | -0.164 | 2.96 | -0.0737 | 2.42 | 3.27 | 2.56 | 2.37 | -0.174 | 2.09 | 1.37 | 0.256 | –
13 | CGTCAAAGTTCAATTAAGGTAACGTAAAGCACGC | 0.465 | 2 | 1.09 | 1.89 | 3.06 | 5.26 | 3.98 | 3.88 | 1.69 | 4.78 | 3.89 | 5.26 | 5.98 | 4.4 | 3.67 | 2.51 | 3.71 | –
14 | ACTAGTTGGTCAACTGAGGTCACACACAATTCGG | 2.42 | 3.75 | 1.07 | 0.421 | 2.02 | 6 | 1.2 | 4.59 | 1.19 | 4.1 | 4.82 | 4.49 | 4.46 | 1.89 | 4.58 | 4.84 | 3.22 | 5.33
15 | GCATATAGGTAATACAAGATGAAAGTCCGATTGT | 4.04 | 2.21 | 1.01 | 1.1 | 0.319 | 0.0663 | 0.0386 | 0.202 | 0.786 | -0.216 | -0.399 | 0.381 | 0.572 | 0.287 | 0.469 | -0.636 | -0.117 | –
16 | CTCGAAAGGTCGTTTGAGGTGAGTATACGGATAA | 0.353 | 1.91 | 1.09 | 0.474 | 1.54 | 5.25 | 0.584 | 4.16 | -0.088 | 3.89 | 3.19 | 4.34 | 3.76 | 2.94 | 4.56 | 1.76 | 2.79 | 4.84
17 | TAGCCTAGGCCATTCAGGGGCCAGTATAGAAAGC | -0.752 | 0.1 | -0.845 | -0.806 | -0.678 | -0.717 | -0.964 | -0.354 | -0.891 | 0.992 | 0.802 | 0.999 | 0.71 | -0.81 | -0.0459 | -0.688 | -0.441 | –
18 | GATACAGGGGCAGCTAGAGGCCAGAGTATGGAAA | 0.509 | 0.442 | -0.18 | -0.917 | -0.0981 | -0.0351 | -0.216 | -0.106 | -0.394 | 1.57 | 1.18 | 2.18 | 1.15 | -0.0216 | 0.387 | -0.373 | -0.000725 | –
19 | TATACATGGTCAAAGGCCAGAGTACGAATGTCGA | -0.282 | 1.86 | 1.66 | 0.812 | 0.786 | 0.255 | 0.252 | 0.943 | 0.241 | 1.6 | 1.31 | 1.59 | 1.67 | -0.652 | 1.39 | -0.46 | 0.302 | 0.445
